Compounds without any hit were thinned out: in the full panel of roughly 83,000, 20% have a hit.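 Values shown are percent growth following 48 h exposure of cells in 96-well plates to a single concentration of compound; below 10 was considered active.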 Unmarked numbers belong to inactive results. Calls of active or inactive are those of the source.
Experiments:
Assay in all cases: NCI-60 one-dose screen, 48 h (100 = growth as untreated, 0 = no growth, -100 = all killed)
Conditions in all cases: 10 µM unless noted
[1] = tested on: EKVX NSCLC
[2] = tested on: SN12C renal
[3] = tested on: UO-31 renal
[4] = tested on: TK-10 renal
[5] = tested on: ACHN renal
[6] = tested on: CAKI-1 renal
[7] = tested on: A498 renal
[8] = tested on: CCRF-CEM leukemia
[9] = tested on: MOLT-4 leukemia
[10] = tested on: SR leukemia
[11] = tested on: RPMI-8226 leukemia
[12] = tested on: OVCAR-8 ovarian
[13] = tested on: OVCAR-5 ovarian
[14] = tested on: OVCAR-4 ovarian
[15] = tested on: SK-OV-3 ovarian
[16] = tested on: IGROV1 ovarian
[17] = tested on: OVCAR-3 ovarian
[18] = tested on: NCI/ADR-RES ovarian

S=C(NCc1ccc2c(c1)OCO2)N1CCN(c2ncnc3c2oc2ccccc23)CC1
growth [1]: 38.8% | growth [2]: 50.8% | growth [3]: 11.9% | growth [4]: -3% (active) | growth [5]: 19.6% | growth [6]: 28% | growth [7]: 19.8% | growth [8]: 22.5% | growth [9]: 5.79% (active) | growth [10]: 14.8% | growth [11]: 21.3% | growth [12]: 24.8% | growth [13]: 62.1% | growth [14]: 14.1% | growth [15]: 35.6% | growth [16]: 33.4% | growth [17]: 30.9% | growth [18]: 28.3%

CCN(CCO)CCCOc1ccc2c(Nc3cc(CC(=O)Nc4cccc(F)c4)[nH]n3)ncnc2c1
growth [1]: 51.8% | growth [2]: 46.9% | growth [3]: 50.4% | growth [4]: 31.5% | growth [5]: 48.9% | growth [6]: 35.4% | growth [7]: 47.4% | growth [8]: 40.3% | growth [9]: 36.3% | growth [10]: 12.3% | growth [11]: 72.5% | growth [12]: 49.8% | growth [13]: 20.7% | growth [14]: 48.4% | growth [15]: 68.3% | growth [16]: 16.4% | growth [17]: 44.4% | growth [18]: 70.7%

Cc1cccc(C)c1N1C(c2ccccc2)=NNC12C=CC(=O)c1c(O)cccc12 (stereo not drawn)
growth [1]: 91.3% | growth [2]: 72.5% | growth [3]: 48.4% | growth [4]: 111% | growth [5]: 88.6% | growth [6]: 101% | growth [7]: 109% | growth [8]: 95.9% | growth [9]: 76.9% | growth [10]: 56.9% | growth [11]: 75.6% | growth [12]: 69.6% | growth [13]: 90.8% | growth [14]: 70.5% | growth [15]: 86% | growth [16]: 83.3% | growth [17]: 51.7% | growth [18]: 70.3%

C=CC(=O)Nc1cc2c(Nc3ccc(F)c(Cl)c3)ncnc2cc1C#CC(C)(C)N1CCN(C)CC1
growth [1]: -93% (active) | growth [2]: -87.7% (active) | growth [3]: -99.8% (active) | growth [4]: -97.5% (active) | growth [5]: -100% (active) | growth [6]: -99.8% (active) | growth [7]: -96.3% (active) | growth [8]: -11.5% (active) | growth [9]: -23.1% (active) | growth [10]: -14.2% (active) | growth [11]: -34.2% (active) | growth [12]: -73.5% (active) | growth [13]: -95.5% (active) | growth [14]: -96.2% (active) | growth [15]: -96.6% (active) | growth [16]: -73.9% (active) | growth [17]: -96.7% (active) | growth [18]: -52.2% (active)

CCN(CCCOc1ccc2c(Nc3cc(CC(=O)Nc4cccc(F)c4)[nH]n3)ncnc2c1)CCOP(=O)(O)O
growth [1]: 99.3% | growth [2]: 79% | growth [3]: 69.3% | growth [4]: 83.9% | growth [5]: 95.5% | growth [6]: 58.1% | growth [7]: 98.4% | growth [8]: 51.4% | growth [9]: 46.5% | growth [10]: 36.3% | growth [11]: 91.5% | growth [12]: 70.2% | growth [13]: 59.3% | growth [14]: 79.9% | growth [15]: 77.1% | growth [16]: 62.4% | growth [17]: 78.2% | growth [18]: 98.3%

O=C(NC1CCNCC1)c1[nH]ncc1NC(=O)c1c(Cl)cccc1Cl
growth [1]: 52.5% | growth [2]: 12.7% | growth [3]: 70.6% | growth [4]: 25.8% | growth [5]: 66.5% | growth [6]: 45.4% | growth [7]: -25.3% (active) | growth [8]: 11.2% | growth [9]: 5.67% (active) | growth [10]: 2.12% (active) | growth [11]: 1.32% (active) | growth [12]: 9% (active) | growth [13]: 9.52% (active) | growth [14]: 8.44% (active) | growth [15]: 7.3% (active) | growth [16]: 10.2% | growth [17]: 4.35% (active) | growth [18]: 85%

COc1cc(Nc2ncc3c(n2)-c2ccc(Cl)cc2C(c2c(F)cccc2OC)=NC3)ccc1C(=O)O
growth [1]: 89.9% | growth [2]: 72.6% | growth [3]: 51.7% | growth [4]: 63.9% | growth [5]: 64.4% | growth [6]: 68.2% | growth [7]: 63.2% | growth [8]: 47.2% | growth [9]: 52.8% | growth [10]: 5.63% (active) | growth [11]: 82.7% | growth [12]: 68.3% | growth [13]: 82.4% | growth [14]: 78.4% | growth [15]: 61.6% | growth [16]: 63.3% | growth [17]: 72.9% | growth [18]: 64.2%

O=C(NC[C@H](O)CO)c1ccncc1Nc1ccc(I)cc1F
growth [1]: 45.1% | growth [2]: 60.3% | growth [3]: 35.1% | growth [4]: 40.5% | growth [5]: 41.4% | growth [6]: 32.7% | growth [7]: -21.9% (active) | growth [8]: 102% | growth [9]: 90.3% | growth [10]: 57.2% | growth [11]: 74.6% | growth [12]: 66.9% | growth [13]: 7.42% (active) | growth [14]: 41.4% | growth [15]: 33.8% | growth [16]: 16.3% | growth [17]: 83.7% | growth [18]: 58.7%

CC(=O)NCC(=O)N1[C@@H]2CC[C@H]1c1ccc(Nc3ncc(C(F)(F)F)c(NC4CCC4)n3)cc12
growth [1]: 69.1% [2.5 µM] | growth [2]: 37.8% [2.5 µM] | growth [3]: 2.84% [2.5 µM] (active) | growth [4]: 43.7% [2.5 µM] | growth [5]: 38.6% [2.5 µM] | growth [6]: 20.5% [2.5 µM] | growth [7]: 14.7% [2.5 µM] | growth [8]: 40.2% [2.5 µM] | growth [9]: 20% [2.5 µM] | growth [10]: 2.18% [2.5 µM] (active) | growth [11]: 71.4% [2.5 µM] | growth [12]: 55.3% [2.5 µM] | growth [13]: 32.4% [2.5 µM] | growth [14]: 64.4% [2.5 µM] | growth [15]: 15.9% [2.5 µM] | growth [16]: 31.5% [2.5 µM] | growth [17]: 67.8% [2.5 µM] | growth [18]: 59.7% [2.5 µM]

NC1(C(=O)N[C@@H](CCO)c2ccc(Cl)cc2)CCN(c2ncnc3[nH]ccc23)CC1
growth [1]: 61.9% | growth [2]: 55.6% | growth [3]: 17.5% | growth [4]: 13.7% | growth [5]: 53.4% | growth [6]: 34.4% | growth [7]: -46.2% (active) | growth [8]: 41.6% | growth [9]: 11.4% | growth [10]: 23.7% | growth [11]: 80% | growth [12]: 76.4% | growth [13]: 51.6% | growth [14]: 64.9% | growth [15]: -6.71% (active) | growth [16]: 3.26% (active) | growth [17]: 61.3% | growth [18]: 90.7%

COCCN1CCN(Cc2ccc(-c3n[nH]c4c3C(=O)c3c(NC(=O)NN5CCOCC5)cccc3-4)cc2)CC1
growth [1]: -3.26% (active) | growth [2]: 7.64% (active) | growth [3]: -14.2% (active) | growth [4]: -30.9% (active) | growth [5]: 3.84% (active) | growth [6]: -18.3% (active) | growth [7]: -22% (active) | growth [8]: -15.3% (active) | growth [9]: -15% (active) | growth [10]: -10.3% (active) | growth [11]: -37.4% (active) | growth [12]: -13.4% (active) | growth [13]: 9.54% (active) | growth [14]: -0.503% (active) | growth [15]: -7.89% (active) | growth [16]: -10.9% (active) | growth [17]: 9.5% (active) | growth [18]: 5% (active)

COC(=O)N[C@@H](C)CNc1nccc(-c2cn(C(C)C)nc2-c2cc(Cl)cc(NS(C)(=O)=O)c2F)n1
growth [1]: 63.1% | growth [2]: 66.9% | growth [3]: 16.9% | growth [4]: 52% | growth [5]: 28% | growth [6]: 34.2% | growth [7]: 31.9% | growth [8]: 89.8% | growth [9]: 67.4% | growth [10]: 51.7% | growth [11]: 113% | growth [12]: 72.5% | growth [13]: 42.9% | growth [14]: 71.4% | growth [15]: 22.8% | growth [16]: 42.2% | growth [17]: 87% | growth [18]: 96.8%

C=CCN1C(=O)c2cccc3c(-c4ccc5c(c4)ncn5C4CCCCC4)ccc(c23)C1=O
growth [1]: 52.9% | growth [2]: 61.5% | growth [3]: 34.5% | growth [4]: 69.9% | growth [5]: 55.3% | growth [6]: 52.2% | growth [7]: 76.9% | growth [8]: 33% | growth [9]: 5.4% (active) | growth [10]: 39.8% | growth [11]: 29.5% | growth [12]: 49.5% | growth [13]: 75.3% | growth [14]: 32.3% | growth [15]: 73.4% | growth [16]: 67.1% | growth [17]: 62.4% | growth [18]: 39.6%

CCn1cc(-c2ccnc3[nH]c(-c4cccc(CN(C)C)c4)cc23)c(-c2ccc(NC(=O)N(C)C)cc2)n1
growth [1]: 55.4% | growth [2]: 24.1% | growth [3]: -10.7% (active) | growth [4]: 44.3% | growth [5]: 15.4% | growth [6]: 6.96% (active) | growth [7]: -34.1% (active) | growth [8]: 4.15% (active) | growth [9]: 7.17% (active) | growth [10]: -15.8% (active) | growth [11]: 3% (active) | growth [12]: 24.9% | growth [13]: 24.5% | growth [14]: 41.1% | growth [15]: -0.688% (active) | growth [16]: 26.3% | growth [17]: 48.1% | growth [18]: 72.4%

O=C(Nc1cccc(Cl)c1)Nc1ncc(CCNc2ncnc3ccsc23)s1
growth [1]: 34.5% | growth [2]: 53.7% | growth [3]: 27.5% | growth [4]: 28.9% | growth [5]: 26.8% | growth [6]: 21.7% | growth [7]: 29.3% | growth [8]: 10.1% | growth [9]: -4.94% (active) | growth [10]: 19.3% | growth [11]: 7.45% (active) | growth [12]: 1.53% (active) | growth [13]: 64.6% | growth [14]: 24.6% | growth [15]: 47.5% | growth [16]: 36% | growth [17]: 38.3% | growth [18]: 9.39% (active)

C=CC(=O)Nc1cc2c(Nc3ccc(F)c(Cl)c3)ncnc2cc1OCCCN1CCOCC1
growth [1]: 15.8% | growth [2]: 0.752% (active) | growth [3]: -12.8% (active) | growth [4]: -6.01% (active) | growth [5]: 2.82% (active) | growth [6]: -5.99% (active) | growth [7]: -29.3% (active) | growth [8]: 4.44% (active) | growth [9]: -6.89% (active) | growth [10]: -8.22% (active) | growth [11]: -9.72% (active) | growth [12]: -17.6% (active) | growth [13]: 35.6% | growth [14]: 8.1% (active) | growth [15]: -16.3% (active) | growth [16]: -67.5% (active) | growth [17]: 14.7% | growth [18]: 13.8%
